Screens: PubChem BioAssay, National Center for Advancing Translational Sciences (NCATS)
TrxR1 substrate: rat thioredoxin reductase 1 substrate activity; O89049; purified TrxR1 substrate turnover, NADPH consumption readout; Potency, µM (doses to about 114 µM), for inactives: top-dose activity change, negative = substrate turnover; 0.01% of 390,000 active; also: potency is read from the fitted curve at half-maximal effect; nearly all actives have a fitted effect of over 50% in size
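Rat TrxR1, dispensed at 90 nM, was prereduced with 400 uM NADPH (final) for 5 min at ~22 deg C, then incubated with compound 15 min before 400 uM selenite. A first-read NADPH fluorescence drop versus no-compound background flagged substrates.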
IDH1 R132H inh: inhibitors of human mutant IDH1 R132H | IDH1-R132H enzyme, NADPH consumption, diaphorase/resazurin fluorescence | Potency, µM (doses to about 76.6 µM), without a hit: at the highest dose activity change, negative = inhibition, most hits filed as inhibitors | 0.093% of 390,000 active; also: potency is read from the fitted curve at half-maximal effect; nearly all actives have a fitted effect of over 65% in size
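IDH1-R132H (0.5 ug/mL) preincubated 30 min with compound, then NADPH (0.016 mM) and alpha-KG (2 mM) added; 80 min at RT, pH 7.5. Remaining NADPH coupled via diaphorase/resazurin to fluorescence (540/590 nm); concentration-response curves normalized to no-enzyme control.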
FBPA coupling cs: inhibits coupling enzyme system, counter-screen for aldolase hits | coupling enzyme system counterscreen, AmpLite Red fluorescence | activity change, negative = inhibition, % at 58.2 µM, hits read low | 0.67% of 290,000 active | AID 2472; in the data active = activity change below about -30%
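Compounds tested against the coupling enzymes alone at 57.5 uM final; readout was AmpLite Red fluorescence (525/598 nm) after 20 min at RT.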
rTrxR1 inhibitor: rat TrxR1 inhibition; O89049; recombinant rTrxR1, NADPH fluorescence consumption, selenite substrate; Potency, µM (top dose mostly 114 µM), without a hit: at the highest dose activity change, negative = inhibition, usual class: inhibitors; 1% of 390,000 active; also: potency is read from the fitted curve at half-maximal effect; nearly all actives have a fitted effect of over 65% in size
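Rat TrxR1 (90 nM in the dispensed reagent) was pre-reduced with 400 uM NADPH for 5 min at room temperature, then incubated with compound for 15 min. After 400 uM selenite was added, NADPH fluorescence (Ex 340/Em 450 nm) was followed for 8 min.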
Eya2 phos inh: inhibitors of human Eya2 phosphatase activity. 0.006% of 330,000 active. O00167. Potency, µM (doses to about 76.9 µM), for inactives: at the highest dose activity, negative = inhibition, usual class: inhibitors. recombinant Eya2, OMFP fluorescence dephosphorylation (OMFP is methylfluorescein phosphate). AID 488837; also: potency is read from the fitted curve at half-maximal effect
Target sequence (O00167 whole entry, looked up): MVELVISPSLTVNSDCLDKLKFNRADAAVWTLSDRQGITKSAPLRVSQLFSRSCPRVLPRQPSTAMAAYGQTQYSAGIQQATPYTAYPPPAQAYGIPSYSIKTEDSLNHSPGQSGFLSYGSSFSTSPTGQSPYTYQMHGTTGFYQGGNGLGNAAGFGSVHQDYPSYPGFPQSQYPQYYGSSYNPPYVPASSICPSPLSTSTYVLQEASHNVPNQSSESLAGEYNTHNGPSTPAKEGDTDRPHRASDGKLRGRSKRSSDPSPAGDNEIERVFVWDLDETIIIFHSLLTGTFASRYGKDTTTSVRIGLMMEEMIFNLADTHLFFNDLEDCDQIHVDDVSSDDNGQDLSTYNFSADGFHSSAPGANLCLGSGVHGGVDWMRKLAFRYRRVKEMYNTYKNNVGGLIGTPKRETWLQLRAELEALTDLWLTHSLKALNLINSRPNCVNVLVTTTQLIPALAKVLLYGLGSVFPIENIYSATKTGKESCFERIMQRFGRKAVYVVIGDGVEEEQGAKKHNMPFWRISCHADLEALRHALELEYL
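Eya2 (0.2 uM) preincubated 10 min at ambient with compound, then OMFP substrate added at 50 uM; 10 min reaction in 50 mM HEPES pH 7.5, 50 mM NaCl, 5 uM MgCl2, 0.05% BSA, 1 mM DTT. Fluorescence read at Ex 485/Em 525 nm.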
Numbers without * were called inactive; ? = inconclusive; . = no result shown; ! = not active in a repeat; [ ] = another dose, or the depositor's remark. A selection: hits, their analogues and other compounds. The true share with any hit is near 1.5%. Unless noted, calls follow the shape of the dose curve; as a rule, active = well fitted curve in the direction sought with a large enough effect; inconclusive = small, poorly fitted or top-dose-only effect, or another doubt; inactive = no such curve, though single readings can be large; an effect the other way counts as inactive or inconclusive. % is scaled to controls: 0 for no effect and ±100 for the full control effect.

SMILES | TrxR1 substrate | IDH1 R132H inh | FBPA coupling cs | rTrxR1 inhibitor | Eya2 phos inh
CCCC1Nc2ccc(C(=O)O)cc2C2C=CCC12 (centres undefined) | -6% | 3% | -3 | 50µM* | 2%
O=C1NC(=O)C(c2ccccc2[N+](=O)[O-])=C1Nc1ccc(O)c(Cl)c1 | -3%[57.1 µM] | 16% | -6 | 2.7µM*! | 8%
CC(C)c1nnc(NC(=O)c2nc(SCc3ccc(F)cc3)ncc2Cl)s1 | 1% | -21% | . | 22% | .
CN1C(=O)N(C)C2=NNC=NC2(O)C1=O (centres undefined) | . | . | -46* | . | .
CCOc1ccc(NC(=O)CSc2ccc(-c3ccco3)nn2)cc1 | 4% | -1% | . | ? | -7%
C=C1NN(CC2CC2)C(=O)N1c1ccc(OCc2ccccc2)cc1 | 9%[0.0914 µM] | . | . | 9%[0.0914 µM] | .
CCOC(=O)C1=C(C)N(c2ccc(C)cc2)C(=O)/C1=C\c1ccc(O)c(OC)c1 | 4% | 8% | -17 | 18µM* | -13%
COc1cc(/C=C2\SC(c3ccc(C)cc3)=NC2=O)cc(OC)c1OC | 7% | 0% | -2 | -19% | -10%
COc1ccc(C2=NN(C(C#N)c3ccc(OC)c(OC)c3)C(c3ccccc3)C2)cc1 (centres undefined) | -7% | 3% | -2 | ? | 10%
Cc1ccc2nc(-c3ccc(C)o3)c(Nc3ccccc3)n2c1 | 24% | . | . | 18µM* | .
C=CC(C1=CC(=O)C(OC)=CC1=O)c1ccc(O)cc1 (centres undefined) | . | . | -35* | . | .
CC(C)(C)c1ccc(S(=O)(=O)/C=C/C#N)cc1 | 5%[57.1 µM] | . | . | 2.1µM*! | 0%
CCCCn1c(NS(=O)(=O)c2ccc(C)cc2)c(S(=O)(=O)c2ccccc2)c2nc3ccccc3nc21 | 282% | 1% | -53* | 1% | -10%
COC(=O)C1=C(C(=O)OC)[C@@H]2Nc3ccccc3[C@@]23C[C@@H](C(=O)OC)N(S(=O)(=O)c2ccc(OC)cc2)C3=N1 | . | . | 3 | . | .
Cc1cc(-c2ccc(C(=O)O)s2)cnc1N | 849% | 2% | 1 | 20µM* | 5%
CN1C=CC(=C2C=CN(C)C=C2)C=C1 | . | . | -5 | . | .
C=CCC(O)(CCN1CCCCC1)c1ccccc1 (centres undefined) | 10%[57.1 µM] | 6% | 2 | 5%[57.1 µM] | -17%
COc1ccc(OC)c2c(C)ccnc12 | 4% | . | . | 12% | .
N#Cc1nc(COc2ccc(-c3ccccc3)cc2)oc1N1CCC(C(N)=O)CC1 | 2% | . | . | 1% | .
COc1ccc2c(c1)-c1nc(/N=C/c3c(O)ccc4ccccc34)sc1CC2 | 6% | 20% | -38* | 0% | -22%
CCOc1ccccc1N(C(=O)c1snc(C(N)=O)c1N)C(CC)C(=O)NC1CCCC1 (centres undefined) | 9% | 26% | 2 | 15% | -6%
C=CCOC(/C=C/c1ccccc1)CC (centres undefined) | -1% | . | 3 | -18% | .
COc1ccc(N=Cc2nc(-c3ccccc3)oc2OC(C)=O)cc1 | 7% | 8% | 2 | 13µM* | -4%
CCCCN(C)CCNC(=O)c1cc2cc3ccc(OC)cc3nc2o1 | 606% | -3% | 1 | 45µM* | -3%
O=C(c1cnn2c1NC(=C1CC1)C=C2C(F)F)N1CCc2ccccc21 | 4% | . | . | 8% | .
SMILES | TrxR1 substrate | IDH1 R132H inh | FBPA coupling cs | rTrxR1 inhibitor | Eya2 phos inh
O=C(/C=C/c1ccco1)Nc1sc2c(c1C(=O)O)CCC2 | -12% | 21% | -14 | ? | -15%
COc1cc(-c2nc3sccn3c2Nc2c(C)cccc2C)ccc1O | -5% | . | . | 16µM* | .
N#Cc1c2ccc(OCC(N)=O)cc2n2ccccc12 | 29% | 9% | -37* | 40% | 10%
CN1CCc2cccc3c2[C@@H]1Cc1ccc(O)c(O)c1-3 | 11% | 6% | -7 | 14µM* | 5%
Cc1[nH]c2ccccc2c1CC#N | 6% | -9% | -1 | -14% | 1%
Cc1ccc2oc(-c3ccc(C)c(NC(=O)COc4ccccc4C)c3)nc2c1 | 5% | . | . | 28% | .
COc1ccc(NC(=O)CCN2CCN(S(=O)(=O)c3ccc(C(C)C)cc3)CC2)cc1 | -11% | -6% | -1 | 6% | 0%
O=[N+]([O-])c1cc(S(=O)(=O)N2CCCCCC2)ccc1F | -6% | 46µM* | 15 | 32µM* | 6%
Nc1cccc2nc3ccccc3cc12 | 0% | -15% | 0 | 16% | ?
CN[C@@H]1[C@H](O[C@@H]2O[C@H](C)[C@@](O)(CO)[C@H]2O[C@H]2[C@H](O)[C@H](O)[C@H](N=C(N)N)[C@@H](O)[C@@H]2N=C(N)N)O[C@@H](CO)[C@H](O)[C@H]1O | . | . | 0 | . | .
C[C@H]1Cc2c(COc3ccccc3)nc3c(c2CO1)CN(C(=O)C1CCCCC1)CC3 | . | . | -1 | . | .
Cc1ccc2[nH]c3c(c2c1)CN(C(=O)CN1CC(C)OC(C)C1)CC3 (centres undefined) | -6% | 0% | -33* | -48% | 4%
O=C(Nc1ccc2c(c1)nc1n2CCN(Cc2ccccc2)C1)NC1CCCCC1 | 87% | 2% | -37* | 32% | -1%
Cc1nc([N+](=O)[O-])c(Br)n1CC(=O)c1ccc(F)cc1 | 6% | 0% | 1 | 2.5µM* | -3%
CC(C)=CCC/C(C)=C/CC/C(C)=C/CCC1(C)CCc2cc(O)ccc2O1 (centres undefined) | -3% | . | . | 2% | .
Cc1nc2scc(-c3ccccc3)c2c(=O)n1N=C1C=CC(=O)C=C1 | 4%[57.1 µM] | 1% | -1 | 3.2µM* | 1%
CCOc1cc(NC(=S)NCCCN2CCOCC2)c(OCC)cc1NC(=O)C(C)C | 1% | 2% | -28 | -35% | 2%
O=C1CCCC2(O)C1C(c1cccc(Br)c1)NC(=O)N2Cc1ccccc1 (centres undefined) | 11% | 14% | -6 | 16µM* | -2%
Cc1cccc(N2C(=O)CC(Sc3ccccc3C(=O)O)C2=O)c1 (centres undefined) | -3% | 6% | 1 | 56µM* | 5%
